LDHA inh: qHTS assay for inhibitors of human lactate dehydrogenase; L-lactate dehydrogenase A chain (Homo sapiens), P00338; purified LDHA, NADH/diaphorase-resazurin fluorescence; stronger effect = lower value; activity change, % (values are at about 110 or 230 µM); 480,000 compounds, 0.15% hits; in the data active = activity change below about -30%; inconclusive = mostly about -25% to -30%;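 note: plate controls were DMSO wells for no effect and wells without enzyme for full effect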
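Resorufin fluorescence (ex540/em590), read at 0 and 20 min after diaphorase/resazurin addition, reports the NADH left after a 5 min room-temperature reaction of 2 nM human LDH5 with 0.06 mM NADH and 0.2 mM pyruvate.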
IL1B secr inh: qHTS for Inhibitors of Inflammasome Signaling: IL-1-beta AlphaLISA Primary Screen; THP-1 LPS/ATP IL-1B secretion, AlphaLISA, 16 h; stronger effect = lower value; activity change, % at 57.5 µM; 360,000 compounds, 4.7% hits; AID 743279, 2014; in the data active = activity change below about -50%; inconclusive = mostly about -30% to -49%
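THP-1 cells pretreated 1 hr with compounds (up to 57.5 uM final), then stimulated with LPS (250 ng/mL final) plus ATP (1.25 mM final); secreted IL-1B measured by AlphaLISA after 16 hr, decreased signal indicating inhibition.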
RORgamma inh: qHTS for inhibitors of ROR gamma transcriptional activity; Nuclear receptor ROR-gamma (Mus musculus), P51450; Drosophila S2 Gal4-RORgamma UAS-luciferase reporter, 20 h; Potency, µM (highest dose often 53.6 µM), for the others: top-dose activity change, negative = inhibition, usual class: inhibitors; 310,000 compounds, 5.4% hits; AID 2551, 2010; note: potency is the fitted concentration of half-maximal effect; nearly all actives have a fitted effect of over 60% in size
Target sequence (P51450 whole entry, looked up, the tested form may be a part): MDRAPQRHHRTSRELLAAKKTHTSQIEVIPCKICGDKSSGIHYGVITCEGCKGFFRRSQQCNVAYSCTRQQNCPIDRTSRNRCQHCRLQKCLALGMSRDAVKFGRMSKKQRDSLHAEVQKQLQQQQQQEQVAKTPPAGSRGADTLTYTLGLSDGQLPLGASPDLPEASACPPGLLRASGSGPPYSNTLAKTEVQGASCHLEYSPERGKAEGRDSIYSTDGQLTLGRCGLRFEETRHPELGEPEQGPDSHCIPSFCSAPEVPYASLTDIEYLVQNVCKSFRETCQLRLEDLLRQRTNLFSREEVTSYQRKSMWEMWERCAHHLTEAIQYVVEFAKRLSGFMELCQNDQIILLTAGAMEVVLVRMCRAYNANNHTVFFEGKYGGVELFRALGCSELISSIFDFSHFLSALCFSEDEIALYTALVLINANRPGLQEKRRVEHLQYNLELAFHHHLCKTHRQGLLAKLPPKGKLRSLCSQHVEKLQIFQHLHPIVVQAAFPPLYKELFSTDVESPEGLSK
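Stably transfected Drosophila Schneider cells are the test system, with ROR gamma fused to Gal4 and luciferase under UAS control; luminescence is read after 20 hr of 700 uM copper sulfate induction at ambient temperature.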
DT40 TDP1 CPT: qHTS for Inhibitors of human tyrosyl-DNA phosphodiesterase 1 (TDP1): qHTS in cells in presence of CPT. chicken DT40 Tdp1-/-;hTDP1 cells + 20 nM CPT, ATP luminescence, 48 h. Potency, µM (doses to about 46.2 µM), inactives show top-dose activity change, negative = growth inhibition, most hits filed as inhibitors. 420,000 compounds, 12% hits; note: potency is the fitted concentration of half-maximal effect; nearly all actives have a fitted effect of over 55% in size
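Cell growth measured by CellTiter-Glo luminescence after a minimum 48 h, 37 C compound exposure with 20 nM CPT in Tdp1-knockout DT40 cells stably expressing hTDP1, seeded 400/well; qHTS titration format.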
Gal4-VP16 FLuc: VP16 counterscreen qHTS for inhibitors of ROR gamma transcriptional activity | 310,000 compounds, 3.5% hits | Drosophila S2 Gal4-VP16 UAS-luciferase, luminescence, 20 h | Potency, µM (series often up to 53.6 µM), for inactives: at the top dose activity, negative = inhibition, actives largely listed as inhibitors;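 note: Gal4-VP16 expression switched on by copper sulfate through the metallothionein promoter; potency is the fitted concentration of half-maximal effect; nearly all actives have a fitted effect of over 50% in size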
DT40 TDP1 no CPT: qHTS for Inhibitors of human tyrosyl-DNA phosphodiesterase 1 (TDP1): qHTS in cells in absence of CPT; DT40 Tdp1-/- hTDP1 cells, no CPT, ATP luminescence, 48 h; Potency, µM (highest dose often 46.2 µM), for inactives: at the top dose activity change, negative = growth inhibition, usual class: inhibitors; 420,000 compounds, 15% hits; AID 686978, 2013; note: potency is the fitted concentration of half-maximal effect; nearly all actives have a fitted effect of over 55% in size
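Growth kinetics read by CellTiter-Glo luminescence after ≥48 hr at 37 °C. Cells: DT40 Tdp1-/- stably carrying human TDP1, 400 per well, compound exposure in the absence of CPT (DMSO vehicle).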
* = called active by the depositor; u = inconclusive; x = no result shown; ! = not confirmed by another sample; [ ] = remark or other dose. The list is not random: actives were taken first. Their share in the collection is about 18%. Unless noted, calls come from the whole dose curve; as a rule, active = well fitted curve in the direction sought with a large enough effect; inconclusive = small, poorly fitted or top-dose-only effect, or another doubt; inactive = no such curve, though single readings can be large; an effect the other way counts as inactive or inconclusive. Unless noted, % is set by controls: 0 for no effect and ±100 for the full control effect.

SMILES	LDHA inh	IL1B secr inh	RORgamma inh	DT40 TDP1 CPT	Gal4-VP16 FLuc	DT40 TDP1 no CPT
Cc1ccc(NC(=O)c2cc(N3C(=O)C=CC3=O)ccc2Cl)cc1C	1	-14	u	5.2µM*	7.9µM*	4.6µM*
O=C(N/N=C/c1cccc(OC2CSC2)c1)c1ccccc1O	-23	10	13µM*	-9%	0%	-3%
Cc1c(NC(=O)CSc2nc(-c3ccco3)cc(C(F)(F)F)n2)c(=O)n(-c2ccccc2)n1C	-1	-2	1%	u	11%	-6%
CC(C)(C)NC(=O)C1CCN(c2oc(-c3ccco3)nc2C#N)CC1	6	x	x	x	x	x
O=C(OCC(=O)N1CCC(Cc2ccccc2)CC1)c1ccccc1NCCO	-8	-5	x	u	x	u
CC1(C)C[C@@H]2C[C@@](C)(CN2C(=O)c2cc(COc3cccc(C(F)(F)F)c3)on2)C1	1	-61*	-31%	u	u	18µM*
CC1=CC(C)(C)N2C(=O)C3(C(C#N)=C(N)Oc4cc(O)ccc43)c3c(C)c(C)cc1c32 (stereo unspecified)	4	-73*	2.8µM*	u	-12%	u
N#Cc1ccsc1NC(=O)CSc1nnc(-c2ccccc2F)n1C1CCCCC1	0	x	x	x	x	x
Cc1ccc(/C=C/c2nc3ccccc3[nH]2)cc1	-2	x	x	10µM*	x	13µM*
COc1ccc(CN2CCC(C(=O)c3cccc(Cl)c3)CC2)cc1	-1	-11	-4%	-3%	-3%	3%
O=C(N/N=C/c1cn(-c2ccccc2)nc1-c1cc2ccccc2o1)c1ccccc1Br	0	1	u	4.6µM*	5µM*	15µM*
COc1cc(O)c(C(CCN2CCOCC2)c2ccc(N(C)C)cc2)c(OC)c1 (stereo unspecified)	11	-13	-1%	15µM*	2%	u
Cc1[nH]c(=O)[nH]c(=O)c1N1CCOCC1	-7	67	20%	9%	-9%	15%
O=C(Nc1ccc(Cl)cc1)c1cccc(N2C(=O)C3C4CCC(C4)C3C2=O)c1 (stereo unspecified)	-1	-15	-3%	u	-6%	15µM*
COc1ccc(-c2ccc3[nH]c4c(c3c2)CCN2C(=O)[C@@H]([C@H](C)O)[C@@H](N(C)C(=O)Nc3cc(Cl)cc(Cl)c3)C[C@@H]42)cc1	-3	u	x	23µM*	x	15µM*
CN(C(=O)CSc1nc2ccccc2n1CC(=O)N(C)C1CCCCC1)c1ccc(F)cc1	-13	x	x	u	x	29µM*
CCN(Cc1nc2cc(Cl)ccc2c(=O)[nH]1)C(=O)CNC(=O)c1ccc(C(F)(F)F)cc1	-5	x	x	x	x	x
CC1CCc2onc(C(=O)Nc3cccc(Cl)c3)c2C1 (stereo unspecified)	10	x	x	x	x	x
CC(=O)Nc1ccc(NC(=O)C2c3ccccc3Oc3ccccc32)cc1	-5	-3	-1%	14%	-6%	-2%
Cc1nc(C(=O)NNC(=O)c2ccccc2)c(C(F)(F)F)o1	2	34	11µM*	u	-4%	u
CC(C)CCC(CCNC(C)c1cccs1)C1CCOC(C)(C)C1 (stereo unspecified)	-3	x	x	x	x	x
CC(C)c1ccc(NC(=O)c2ccc(F)c(S(=O)(=O)N3CCCC3)c2)cc1	1	x	x	10µM*	x	u
CCOC(=O)C1=C(C)N=c2sc(=Cc3cc(Cl)c(OCC(=O)O)c(Cl)c3)c(=O)n2C1c1cccc(OC)c1 (stereo unspecified)	-8	-18	x	16µM*	x	u
Cc1cc(CSCC(=O)Nc2c(C)cccc2C)on1	-13	x	x	x	x	x
CN(CC(=O)Nc1cccc(F)c1)CC(=O)N(C)C1(C#N)CCCCC1	-2	x	x	x	x	x
SMILES	LDHA inh	IL1B secr inh	RORgamma inh	DT40 TDP1 CPT	Gal4-VP16 FLuc	DT40 TDP1 no CPT
NC(=O)c1nc(-c2ccccc2)c(-c2ccccc2)[nH]c1=O	-1	-15	x	0.58µM*	x	2.3µM*
O=C(/C=C/c1ccccc1Cl)N(Cc1ccccc1)C1CCS(=O)(=O)C1 (stereo unspecified)	-9	u	26%	u	-11%	u
CCN(CC)c1ccc2cc(C(=O)Nc3ccccn3)c(=O)oc2c1	-6	-9	u	4.5µM*!	u	u
CC(=O)C[C@@H]1SC[C@H](c2ccccc2)N1S(=O)(=O)c1ccc(C)cc1	-5	-9	x	15µM*	x	15µM*
COc1cc2c(cc1NC(=O)COC(=O)C1CC(=O)N(Cc3ccco3)C1)oc1ccccc12 (stereo unspecified)	-4	-56*	8.9µM*	-1%	7.9µM*	-29%
CCOC(=O)c1ccc2c(c1)n(CC)c(C)[n+]2CC	-18	-6	1%	2%	1%	-8%
Cc1ccc(-n2nnnc2SCC(=O)N(CC(C)C)c2c(N)n(CC(C)C)c(=O)[nH]c2=O)cc1	-13	-52*	5%	20%	2%	-11%
Cc1cc(C(=O)OC(C(=O)N(C)C)c2ccccc2)on1 (stereo unspecified)	12	x	x	x	x	x
COc1ccccc1N1CCN(c2nc(-c3cccnc3)nc3ccccc23)CC1	9	x	x	x	x	x
N#C/C(=C(/O)COC(=O)c1cccnc1Cl)c1nc2ccccc2[nH]1	1	59	7.9µM*	18µM*	u	23µM*
NC(=O)CN1CCN(S(=O)(=O)c2ccc(Cl)cc2F)CC1	-2	x	x	x	x	x
Cc1ccccc1CN1C(=O)c2ccccc2S(=O)c2ccc(C(=O)NCc3ccccc3)cc21 (stereo unspecified)	-1	x	x	u	x	u
Brc1ccc(CN2C3=NCCCN3c3ccccc32)cc1	-2	-55*	15%	16µM*	1%	u
C/C(=N\NC(=O)c1cc(C)nc2ccccc12)c1ccncc1	-1	37	-17%	-22%	-8%	5%

Compound activity from PubChem.
